AmpC inh no detg: inhibitors of E. coli AmpC beta-lactamase without detergent; P00811; AmpC nitrocefin hydrolysis, absorbance 480 nm, 0.0001% Triton; Potency, µM (highest dose often 57.1 µM), hits mostly inhibitors; actives 0.52% (n = 330,000); further: nearly all actives have a fitted effect of over 20% in size
Target sequence (P00811 whole entry, looked up): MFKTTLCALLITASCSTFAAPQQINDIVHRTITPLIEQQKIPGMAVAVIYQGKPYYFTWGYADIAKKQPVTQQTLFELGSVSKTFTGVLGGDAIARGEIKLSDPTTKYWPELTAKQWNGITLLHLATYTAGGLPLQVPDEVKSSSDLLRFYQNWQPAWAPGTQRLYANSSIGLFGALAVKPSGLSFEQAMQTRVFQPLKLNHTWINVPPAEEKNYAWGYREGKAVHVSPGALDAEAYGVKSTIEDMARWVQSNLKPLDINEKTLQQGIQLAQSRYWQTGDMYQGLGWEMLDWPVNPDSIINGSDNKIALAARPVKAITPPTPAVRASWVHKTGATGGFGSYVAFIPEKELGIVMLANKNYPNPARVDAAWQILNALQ
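20 mM phosphate pH 7.0 + 0.01% (detergent screen) or 0.0001% Triton X-100; 5.3 nM AmpC reagent; cpd preinc 15 min RT; nitrocefin (800 uM stock) to start; A480 q20 s × 4 min; Activity was normalised to no-enzyme and no-compound control wells.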
Sm TGR block: blocks Schistosoma mansoni thioredoxin glutathione reductase; Q962Y6; purified TGR, DTNB reduction, TNB absorbance 405 nm; Potency, µM (highest dose often 114 µM), usual class: inhibitors; actives 3% (n = 360,000); AID 485364; further: nearly all actives have a fitted effect of over 60% in size
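Kinetic colorimetric format: TGR-catalysed, NADPH-driven DTNB reduction monitored via TNB absorbance. Enzyme dispensed at 20 nM; compound exposure 15 min at room temperature before reaction start.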
AmpC detergent: inhibitors of E. coli AmpC beta-lactamase with detergent; actives 0.041% (n = 370,000); P00811; AID 485294; Potency, µM (top dose mostly 114 µM), most hits filed as inhibitors; AmpC hydrolysis of nitrocefin, absorbance 480 nm, 0.01% Triton; further: nearly all actives have a fitted effect of over 25% in size
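AmpC (5.3 nM in the dispensed reagent) in 20 mM phosphate pH 7.0 with 0.01% (detergent screen) or 0.0001% Triton X-100 was preincubated with compounds for 15 min at room temperature. Nitrocefin was then added from an 800 uM solution, and hydrolysis was followed at 480 nm.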
Pf growth 48h: inhibits P. falciparum growth in the first generation, 48 h; P. falciparum luciferase growth in erythrocytes, 48 h; AID 504832; actives 5.9% (n = 310,000); Potency, µM (series often up to 28.7 µM), actives largely listed as inhibitors
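Growth was read as firefly luciferase luminescence after a 48 h, 37 C, 5% CO2 exposure of compounds to reporter-bearing P. falciparum cultures (0.1% parasitemia, 2% hematocrit final) in Albumax-supplemented RPMI 1640.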
SARS PLpro yeast: SARS-CoV PLP inhibition in yeast | S. cerevisiae expressing SARS-CoV PLpro, growth rescue | Potency, µM (doses to about 32.9 µM), hits mostly activators | actives 0.19% (n = 330,000); calls by dose curve; further: nearly all actives have a fitted effect of over 55% in size
Pf growth 96h: inhibits malaria parasite growth, 96 h | actives 6.9% (n = 320,000) | Potency, µM (titrated, usually from 28.7 µM), actives largely listed as inhibitors | AID 504834 | P. falciparum luciferase reporter growth, 96 h
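96 h incubation, 37 C, 5% CO2, of luciferase-reporter P. falciparum-infected RBCs (2% hematocrit, 0.05% parasitemia final) with test compounds; endpoint luminescence.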
Of the large screens only hits and unclear results are named; the others gave an inactive call. A selection: hits, their analogues and other compounds. The true share with any hit is near 12%. Unless noted, the call rests on the fitted dose curve; in most records, active means well fitted curve in the direction sought with a large enough effect; inconclusive means small, poorly fitted or top-dose-only effect, or another doubt; inactive means no such curve, though single readings can be large; an effect the other way counts as inactive or inconclusive.

COc1ccc(/C=C/C(=O)O)cc1S(=O)(=O)N1CCCC1	Pf growth 96h 5.86µM
CCN1CCN(Cc2c(O)ccc3c(=O)c(Oc4ccccc4Cl)c(C(F)(F)F)oc23)CC1	none (no result: AmpC inh no detg, Pf growth 48h, SARS PLpro yeast, Pf growth 96h)
O=C(Nc1ccc2c(c1)OCO2)C1CCCCN1S(=O)(=O)c1ccc(F)cc1 (configuration not stated)	Pf growth 96h 9.3µM
CC1C(=O)N2CCCc3cc(NC(=O)C(=O)NCCc4c[nH]c5ccccc45)cc1c32 (configuration not stated)	Pf growth 48h 1.47µM, Pf growth 96h 4.15µM
Fc1ccccc1CNc1nc(-c2cccnc2)nc2ccccc12	Pf growth 48h 12µM, Pf growth 96h 5.2µM
CC[C@@]12C(=O)N(c3ccccc3)C(=O)N1[C@H](c1cccc(C)c1)[C@@H]1C(=O)N(Cc3ccccc3)C(=O)[C@@H]12	Pf growth 48h inconclusive, Pf growth 96h 6.6µM
O=C1CC(c2nc3ccccc3n2CCCOc2ccccc2)CN1c1ccc(F)cc1 (configuration not stated)	none (no result: AmpC inh no detg, Pf growth 48h, SARS PLpro yeast, Pf growth 96h)
CN(C)c1ccc(NC2=C([N+](=O)[O-])CS(=O)(=O)C2)cc1	Sm TGR block 2.24µM (no result: Pf growth 96h)
C/C(CCN1CCCCc2nc(C)c(C)cc21)=N\O[C@@H](C)CN1CCCCc2nc(C)c(C)cc21	Pf growth 48h 13µM, Pf growth 96h 12µM
CCc1ccccc1N(C(=O)c1ccco1)C(C(=O)NC1CCCC1)c1cccnc1 (configuration not stated)	Pf growth 48h inconclusive
COc1ccc([N+](=O)[O-])cc1NC(=O)C1C2C=CC(C2)C1C(=O)O (configuration not stated)	none
O=C(CCl)Nc1nccs1	Sm TGR block 3.16µM, Pf growth 48h inconclusive, Pf growth 96h inconclusive
O=C(C1=C(O)C(=O)N(c2nccs2)C1c1ccccc1)c1cc2ccccc2o1 (configuration not stated)	Sm TGR block 10µM
Cc1nc(-c2ccc(F)cc2)sc1CCNC(=O)c1ccco1	none (no result: AmpC inh no detg, Pf growth 48h, SARS PLpro yeast, Pf growth 96h)
CCOC(=O)N1CCC(N2CCCC(CO)(Cc3cccc(Cl)c3)C2)CC1 (configuration not stated)	Pf growth 48h inconclusive, Pf growth 96h inconclusive
CC1CCN(c2ccc(NC(=O)C3CCCN3S(=O)(=O)c3ccc(F)cc3)cc2)CC1 (configuration not stated)	Pf growth 48h inconclusive, Pf growth 96h 12µM
COc1cc(Cl)cc2c1Sc1ccccc1/C2=C/CCN(C)C	Sm TGR block 17.8µM, Pf growth 48h 11.7µM, Pf growth 96h inconclusive
N#Cc1cc2sc3nc4ccccc4n3c2cc1C#N	AmpC detergent inconclusive (no result: Pf growth 96h)
CN(CC(=O)Nc1ccc(F)c(F)c1F)C(=O)C1=NN(c2ccccc2)C(=O)CC1	none
Cc1ccc(S(=O)(=O)c2c(C)cc(C)nc2Cl)c(C)c1	none
COc1cc(OC)cc(-c2cc3nc4c(c(N5CCN(c6ncccn6)CC5)n3n2)CCCC4)c1	Pf growth 48h 1.3µM
COc1ccccc1N1C(=O)C2C(c3ccccc3F)NN(C(=O)c3ccc(C)cc3)C2C1=O (configuration not stated)	Sm TGR block 17.8µM, Pf growth 96h inconclusive
COc1ccc(CCC(=O)N2CCN(S(=O)(=O)c3ccc(OC(F)(F)F)cc3)CC2)cc1	Pf growth 48h 9.28µM, Pf growth 96h 11.7µM
N#Cc1ccc(/C=C/C(=O)c2ccccc2)cc1	Sm TGR block 8.9µM
Cc1ccn2c(-c3csc(NCc4ccco4)n3)c(C)nc2c1	Pf growth 48h 12µM
Cc1cccc(NC(=O)Cn2c(=O)c3cccn3c3ccccc32)c1C	none (no result: AmpC inh no detg, Pf growth 48h, SARS PLpro yeast, Pf growth 96h)
O=S(=O)(Nc1cc(C(F)(F)F)ccc1N1CCOCC1)c1ccccc1	Pf growth 48h inconclusive, Pf growth 96h inconclusive
CCc1ccc(C2C(C#N)=C(N)C(C#N)(C#N)C3=CCC(C(C)(C)C)CC32)cc1 (configuration not stated)	Sm TGR block inconclusive, Pf growth 48h 13µM, Pf growth 96h 13µM
CC(=O)c1ccc(N2CCN(c3nc4ccccc4c4nc(-c5cccc(C)c5)nn34)CC2)cc1	none (no result: AmpC inh no detg, Pf growth 48h, SARS PLpro yeast, Pf growth 96h)
Cc1ccc(SC[C@H](c2ccccc2)N2CCN(CC(C)C)CCC2=O)cc1	Sm TGR block 32µM, Pf growth 48h inconclusive, Pf growth 96h inconclusive
Cc1ccc(NC(=O)c2ccc([N+](=O)[O-])o2)cc1S(=O)(=O)N1CCOCC1	Sm TGR block 14µM, Pf growth 48h 9.3µM, Pf growth 96h 9.3µM
OCCC1CN(Cc2cc(F)ccc2F)CCN1CCCc1ccccc1 (configuration not stated)	AmpC detergent inconclusive, Pf growth 48h inconclusive, Pf growth 96h 13µM
Cn1nnnc1SCCCNCc1cc(Cl)ccc1OCc1ccc(F)cc1	none (no result: AmpC inh no detg, Pf growth 48h, SARS PLpro yeast, Pf growth 96h)
CCn1ccnc1CN1CCCC(CO)(Cc2cccc(OC)c2)C1 (configuration not stated)	Pf growth 96h inconclusive (no result: Sm TGR block)
CNC(=S)N/N=C(\C)c1ccc(Cl)s1	Pf growth 48h inconclusive, SARS PLpro yeast inconclusive, Pf growth 96h inconclusive
CCOc1ccccc1NC(=O)C1CCCN(S(=O)(=O)c2ccc(OC)c(C)c2)C1 (configuration not stated)	AmpC detergent inconclusive, Pf growth 48h 10.4µM (no result: Pf growth 96h)
COc1ccc(C2CC(O)(c3ccccc3)Oc3cc(OC)c(OC)c(OC)c32)cc1 (configuration not stated)	Pf growth 48h 10µM, Pf growth 96h 10µM
Cc1ccc(C(=O)Nc2c(C(=O)NCc3ccc(Cl)cc3)sc3nc(C)cc(C)c23)cc1	none (no result: AmpC inh no detg, Pf growth 48h, SARS PLpro yeast, Pf growth 96h)
OCCC1CN(Cc2ccc(F)cc2Cl)CCN1CCc1ccccc1 (configuration not stated)	SARS PLpro yeast inconclusive, Pf growth 96h inconclusive
O=c1cc(Nc2cccc(Br)c2)[nH]c(=O)[nH]1	Pf growth 96h 11.7µM
CCn1c(C(=O)N2CCC(C(=O)NCCc3ccc(OC)cc3OC)CC2)cc2sccc21	none (no result: AmpC inh no detg, Pf growth 48h, SARS PLpro yeast, Pf growth 96h)
Cc1ccc(-n2nc3c(c2NC(=O)c2c(-c4ccccc4Cl)noc2C)CSC3)cc1	Pf growth 48h 13µM
CCN(CC)c1cc(C)c2cc(NC(=O)/C=C/c3ccccc3OC(C)C)ccc2n1	none (no result: AmpC inh no detg, Pf growth 48h, SARS PLpro yeast, Pf growth 96h)
CCC(C)(C)n1nnnc1C(C(C)C)N(Cc1cccnc1)Cc1ccco1 (configuration not stated)	Pf growth 48h inconclusive (no result: Sm TGR block)
O=C(CC12CC3CC(CC(C3)C1)C2)NCC(c1ccc(F)cc1)N1CCOCC1 (configuration not stated)	Pf growth 48h 11.7µM, Pf growth 96h 11.7µM
C[C@H](NS(=O)(=O)c1c(Cl)cccc1Cl)C(=O)NNC(=O)COc1ccccc1F	none (no result: Sm TGR block, AmpC detergent, Pf growth 48h, Pf growth 96h)
CCc1ccc(NC(=O)C2CCN(S(=O)(=O)c3ccc4c(c3)NC(=O)C(C)S4)CC2)cc1 (configuration not stated)	Pf growth 48h inconclusive, Pf growth 96h inconclusive
